According to PubChem BioAssay (NCI):
Compounds without any hit were thinned out: in the full panel of roughly 79,000, 15% have a hit. Active and inactive are the calls of the source. No stated cut-off is given here; in the data, active means growth inhibition above about 70%; inactive means the rest.

Legend:
[1] = NCI Yeast Anticancer Drug Screen. Data for the wt1 strain (AID 149);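 further: 0% = growth of vehicle-treated wt1 cultures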; settings: S. cerevisiae wt1 strain (SPY 50644) growth inhibition, hits give high values
How it was run: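 wt1 strain grown with compound or vehicle; inhibition taken from the growth difference.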

[2] = NCI Yeast Anticancer Drug Screen. Data for the rad50EPP+ strain (AID 151);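 further: 0% = growth of vehicle-treated control cultures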; settings: S. cerevisiae rad50 mutant strain, hits give high values
How it was run: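 Strain rad50EPP+; compound exposure; % growth inhibition vs vehicle.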

[3] = NCI Yeast Anticancer Drug Screen. Data for the mgt1 strain (AID 153); settings: S. cerevisiae mgt1 mutant growth inhibition, hits give high values
How it was run: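 Read-out: yeast growth inhibition vs vehicle control. Strain mgt1, drawn from a panel altered in DNA damage repair or cell cycle control.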

[4] = NCI Yeast Anticancer Drug Screen. Data for the rad50 strain (AID 155);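 further: 0% = growth of vehicle-only cultures of the same strain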; settings: S. cerevisiae rad50 strain growth inhibition, hits give high values
How it was run: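 DNA repair mutant yeast, compound exposure, growth read-out; inhibition is taken relative to vehicle.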

[5] = NCI Yeast Anticancer Drug Screen. Data for the mec2-1 strain (AID 157); settings: S. cerevisiae mec2-1 strain, hits give high values
How it was run: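 Cells of the genetically defined mec2-1 yeast strain are incubated with test compound. Inhibition of growth is calculated against vehicle-treated controls.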

[6] = NCI Yeast Anticancer Drug Screen. Data for the rad14 strain (AID 159);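 further: 0% = growth of vehicle-treated control cultures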; settings: S. cerevisiae rad14 strain growth inhibition, hits give high values
How it was run: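 DNA repair-defective yeast, compound-exposed; % growth inhibition derived by comparison with vehicle-treated controls.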

[7] = NCI Yeast Anticancer Drug Screen. Data for the sgs1 mgt1 strain (AID 161);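 further: 0% = growth of cultures given vehicle only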; settings: S. cerevisiae sgs1 mgt1 strain, hits give high values
How it was run: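 Genetically altered yeast, compound exposure, growth inhibition relative to vehicle.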

[8] = NCI Yeast Anticancer Drug Screen. Data for the CLN2oe strain (AID 163);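 further: 0% = growth of vehicle-only control cultures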; settings: S. cerevisiae CLN2oe strain, hits give high values
How it was run: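 Strain altered in cell-cycle control, incubated with compound; growth compared to solvent-treated controls.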

[9] = NCI Yeast Anticancer Drug Screen. Data for the cln2 rad14 strain (AID 165);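 further: 0% = growth equal to vehicle treated cultures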; settings: S. cerevisiae cln2 rad14 strain, hits give high values
How it was run: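 The screen exposed genetically defined yeast (cln2 rad14) to test compounds and scored growth inhibition relative to vehicle-treated controls.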

[10] = NCI Yeast Anticancer Drug Screen. Data for the bub3 strain (AID 167); settings: S. cerevisiae bub3 mutant strain, hits give high values
How it was run: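 In this screen, a yeast mutant lacking normal mitotic checkpoint function is challenged with compound. Relative growth versus vehicle gives the inhibition value.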

[11] = NCI Yeast Anticancer Drug Screen. Data for the wt2 strain (AID 169);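 further: 0% = growth of vehicle-treated yeast cultures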; settings: S. cerevisiae wt2 strain growth inhibition, hits give high values
How it was run: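 Steps: yeast strain treated with compound; growth recorded; inhibition calculated relative to cultures given vehicle alone.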

[12] = NCI Yeast Anticancer Drug Screen. Data for the mlh1 strain (AID 171);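 further: 0% = growth of vehicle-treated control cultures of the same strain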; settings: S. cerevisiae mlh1 strain growth inhibition, hits give high values
How it was run: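 Yeast screen: mutant strain plus compound, growth scored against vehicle control wells.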

[13] = NCI Yeast Anticancer Drug Screen. Data for the sgs1 strain (AID 173);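 further: 0% = growth of vehicle-only control cultures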; settings: S. cerevisiae sgs1 mutant, hits give high values
How it was run: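 Inhibition of yeast growth served as the measure. The mutant strain was treated with each compound, and growth was normalised to cultures receiving vehicle alone.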

[14] = NCI Yeast Anticancer Drug Screen. Data for the mlh1 rad18 strain (AID 175); settings: S. cerevisiae mlh1 rad18 strain growth inhibition, hits give high values
How it was run: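 Compound-treated yeast growth, normalised to vehicle controls. Strain bears defined DNA repair mutations.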

[15] = NCI Yeast Anticancer Drug Screen. Data for the rad18 strain (AID 177); settings: S. cerevisiae rad18 mutant growth inhibition, hits give high values
How it was run: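 Inhibition values reflect reduced yeast growth compared with vehicle-treated controls, using a strain engineered with a DNA damage repair defect.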

[16] = at 5.0 µM (retest, dose inferred, filed as 0.5)
[17] = at 50.0 µM (retest, dose inferred, filed as 5.0)

Measured: growth inhibition

O=C(c1c(F)c(F)c(F)c(F)c1F)c1c(F)c(F)c(F)c(F)c1F
active: [1]; at 11.0 µM 95% | [1]; at 33.0 µM 99% | [1]; at 100.0 µM 99% | [2]; at 11.0 µM 94% | [2]; at 33.0 µM 96% | [2]; at 100.0 µM 92% | [3]; at 11.0 µM 98% | [3]; at 33.0 µM 99% | [3]; at 100.0 µM 99% | [4]; [16] 79% | [4]; at 11.0 µM 95% | [4]; at 33.0 µM 96% | [4]; [17] 97% | [4]; at 50.0 µM 84.6% | [4]; at 100.0 µM 95% | [5]; at 3.7 µM 77% | [5]; at 11.0 µM 99% | [5]; at 33.0 µM 100% | [5]; [17] 99% | [5]; at 50.0 µM 87.5% | [5]; at 100.0 µM 99% | [6]; at 11.0 µM 98% | [6]; at 33.0 µM 99% | [6]; at 100.0 µM 99% | [7]; [17] 74% | [7]; at 50.0 µM 76.7% | [8]; at 3.7 µM 72% | [8]; at 11.0 µM 98% | [8]; at 33.0 µM 99% | [8]; at 100.0 µM 97% | [9]; [17] 70% | [9]; at 50.0 µM 85.7% | [10]; at 3.7 µM 80% | [10]; at 11.0 µM 96% | [10]; at 33.0 µM 99% | [10]; [17] 80% | [10]; at 50.0 µM 88.7% | [10]; at 100.0 µM 97% | [11]; at 11.0 µM 98% | [11]; at 33.0 µM 99% | [11]; at 100.0 µM 98% | [12]; at 11.0 µM 97% | [12]; at 33.0 µM 98% | [12]; at 100.0 µM 97% | [13]; at 3.7 µM 72% | [13]; at 11.0 µM 96% | [13]; at 33.0 µM 97% | [13]; at 100.0 µM 95% | [14]; [17] 88%
inactive: [1]; at 1.2 µM 3% | [1]; at 3.7 µM 49% | [2]; at 1.2 µM 30% | [2]; at 3.7 µM 60% | [3]; at 1.2 µM 24% | [3]; at 3.7 µM 59% | [4]; at 1.2 µM 27% | [4]; at 3.7 µM 59% | [5]; at 1.2 µM 36% | [5]; [16] 61% | [6]; at 1.2 µM 10% | [6]; at 3.7 µM 55% | [7]; [16] 15% | [8]; at 1.2 µM 4% | [9]; [16] 38% | [10]; at 1.2 µM 54% | [10]; [16] 3% | [11]; at 1.2 µM 16% | [11]; at 3.7 µM 52% | [12]; at 1.2 µM 16% | [12]; at 3.7 µM 56% | [13]; at 1.2 µM 39% | [14]; [16] 45% | [14]; at 50.0 µM 67.3%

CN(C)CCNC(=O)c1cccc2nc3c(ccc4ccccc43)nc12
active: [1]; at 100.0 µM 85% | [2]; at 33.0 µM 75% | [2]; at 100.0 µM 96% | [3]; at 100.0 µM 99% | [4]; at 33.0 µM 91% | [4]; [17] 94% | [4]; at 50.0 µM 90% | [4]; at 100.0 µM 98% | [5]; at 50.0 µM 73.8% | [5]; at 100.0 µM 94% | [6]; at 100.0 µM 99% | [8]; at 100.0 µM 72% | [10]; at 100.0 µM 97% | [11]; at 100.0 µM 92% | [12]; at 100.0 µM 98% | [13]; at 100.0 µM 98% | [14]; [17] 92% | [14]; at 50.0 µM 90.2% | [15]; at 100.0 µM 99%
inactive: [1]; at 1.2 µM -3% | [1]; at 3.7 µM -2% | [1]; at 11.0 µM 2% | [1]; at 33.0 µM 17% | [2]; at 1.2 µM -3% | [2]; at 3.7 µM 1% | [2]; at 11.0 µM 15% | [3]; at 1.2 µM -1% | [3]; at 3.7 µM -1% | [3]; at 11.0 µM 1% | [3]; at 33.0 µM 31% | [4]; at 1.2 µM 3% | [4]; at 3.7 µM 26% | [4]; [16] 13% | [4]; at 11.0 µM 67% | [5]; at 1.2 µM -1% | [5]; at 3.7 µM 2% | [5]; [16] 5% | [5]; at 11.0 µM 10% | [5]; at 33.0 µM 25% | [5]; [17] 23% | [6]; at 1.2 µM -2% | [6]; at 3.7 µM 2% | [6]; at 11.0 µM 14% | [6]; at 33.0 µM 50% | [7]; [16] 3% | [7]; [17] 37% | [7]; at 50.0 µM 40.2% | [8]; at 1.2 µM -5% | [8]; at 3.7 µM -1% | [8]; at 11.0 µM -2% | [8]; at 33.0 µM 18% | [9]; [16] 4% | [9]; [17] 57% | [9]; at 50.0 µM 26.9% | [10]; at 1.2 µM 1% | [10]; at 3.7 µM 3% | [10]; [16] -40% | [10]; at 11.0 µM 5% | [10]; at 33.0 µM 24% | [10]; [17] 43% | [10]; at 50.0 µM 24.1% | [11]; at 1.2 µM -2% | [11]; at 3.7 µM 6% | [11]; at 11.0 µM -2% | [11]; at 33.0 µM 13% | [12]; at 1.2 µM -1% | [12]; at 3.7 µM 0% | [12]; at 11.0 µM 3% | [12]; at 33.0 µM 28% | [13]; at 1.2 µM -4% | [13]; at 3.7 µM -4% | [13]; at 11.0 µM 1% | [13]; at 33.0 µM 30% | [14]; [16] 7% | [15]; at 1.2 µM -2% | [15]; at 3.7 µM 2% | [15]; at 11.0 µM 11% | [15]; at 33.0 µM 61%
